{"source": "PubChem BioAssay (Tox21)", "note": "Records with an inconclusive call do not appear. Active and inactive are the calls of the source. Calls follow the shape of the dose curve; as a rule, active = well fitted curve in the direction sought with a large enough effect in the repeat runs; inconclusive = weak or mixed curves; inactive = no such curve, though single readings can be large; an effect the other way counts as inactive or inconclusive. % is scaled to controls: 0 for no effect and ±100 for the full control effect."}
{"tested_on": "not listed separately", "experiment": "Caspase-3/7 induction in HepG2 cells by small molecules, qHTS cell viability counter screen (AID 1346981); also: nearly all actives have a fitted effect of over 30% in size", "settings": "CellTiter-Fluor fluorescence, 17 h; series mostly up to 92.4 µM; activity change, negative = cytotoxicity: at the top concentration", "in_short": "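Counter screen for cytotoxicity: HepG2 exposed 16 hr to compounds, then CellTiter-Fluor viability signal (fluorescence, 1 hr reagent incubation).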"}
{"smiles": "Fc1cc(Br)ccc1CBr", "activity change, negative = cytotoxicity": "-1.37% [at 42.5 µM] (inactive)"}
{"smiles": "CCOP(=S)(Oc1cnc(C(C)(C)C)nc1)OC(C)C", "note": "(centres undefined)", "activity change, negative = cytotoxicity": "-2.08% (inactive)"}
{"smiles": "[As]#[In]", "activity change, negative = cytotoxicity": "2.69% (inactive)"}
{"smiles": "C[C@]12CC[C@H]3[C@@H](CCC4=CC(=O)CC[C@@]43C)[C@@H]1CC[C@@H]2C(=O)O", "activity change, negative = cytotoxicity": "6.07% [at 42.5 µM] (inactive)"}
{"smiles": "CC1(C(=O)Nc2ccc(O)c(Cl)c2Cl)CCCCC1", "activity change, negative = cytotoxicity": "0.467% (inactive)"}
{"smiles": "CN1CCC(O)(c2ccc(F)cc2)C(C(=O)c2ccc(F)cc2)C1", "note": "(centres undefined)", "activity change, negative = cytotoxicity": "2.02% [at 42.5 µM] (inactive)"}
{"smiles": "ClCCOCOCCCl", "activity change, negative = cytotoxicity": "-1.39% (inactive)"}
{"smiles": "Cc1ccccc1CO[C@@H]1C[C@@]2(C(C)C)CC[C@]1(C)O2", "activity change, negative = cytotoxicity": "2.5% (inactive)"}
{"smiles": "Cc1nnc2n1-c1sc(CCC(=O)N3CCOCC3)cc1C(c1ccccc1Cl)=NC2", "activity change, negative = cytotoxicity": "0.43% [at 42.5 µM] (inactive)"}
{"smiles": "CC1(C)CON(Cc2ccccc2Cl)C1=O", "activity change, negative = cytotoxicity": "7.36% (inactive)"}
{"smiles": "CN(N=O)C(N)=O", "activity change, negative = cytotoxicity": "1.12% (inactive)"}
{"smiles": "O=C(NCO)NCO", "activity change, negative = cytotoxicity": "-0.087% (inactive)"}
{"smiles": "CC(C)[N+](=O)[O-]", "activity change, negative = cytotoxicity": "-8.5% (inactive)"}
{"smiles": "[O]=[Cd]", "activity change, negative = cytotoxicity": "3.48% (inactive)"}
{"smiles": "Nc1n[nH]c(N)n1", "activity change, negative = cytotoxicity": "-0.305% (inactive)"}
{"smiles": "Cc1ncsc1CCCl", "activity change, negative = cytotoxicity": "6.13% [at 42.5 µM] (inactive)"}
{"smiles": "CNC(=O)Oc1cccc(C(C)C)c1", "activity change, negative = cytotoxicity": "-0.676% (inactive)"}
{"smiles": "CNNC", "activity change, negative = cytotoxicity": "-1.4% (inactive)"}
{"smiles": "O=[N+]([O-])c1cccc(O)c1", "activity change, negative = cytotoxicity": "2.14% (inactive)"}
{"smiles": "CCC(Cl)[N+](=O)[O-]", "note": "(centres undefined)", "activity change, negative = cytotoxicity": "0.364% (inactive)"}
{"smiles": "O=[N+]([O-])c1ccc(CBr)cc1", "activity change, negative = cytotoxicity": "0.415% (inactive)"}
{"smiles": "CC(C(O)c1ccccc1)N(C)C/C=C/c1ccccc1", "note": "(centres undefined)", "activity change, negative = cytotoxicity": "-4.81% [at 42.5 µM] (inactive)"}
{"smiles": "O=C(O)c1cccc(Cl)c1", "activity change, negative = cytotoxicity": "7.27% (inactive)"}
{"smiles": "CCC1(c2ccccc2)C(=O)N=C(O)NC1=O", "note": "(centres undefined)", "activity change, negative = cytotoxicity": "0.928% (inactive)"}
{"smiles": "CC(C(=O)c1ccccc1)N(C)C", "note": "(centres undefined)", "activity change, negative = cytotoxicity": "3.97% [at 42.5 µM] (inactive)"}
{"smiles": "O=C(CCCN1CCC(n2c(=O)[nH]c3ccccc32)CC1)c1ccc(F)cc1", "activity change, negative = cytotoxicity": "-7.3% [at 42.5 µM] (inactive)"}
{"smiles": "CCOP(=S)(OCC)Oc1cc(-c2ccccc2)on1", "activity change, negative = cytotoxicity": "-1.14% (inactive)"}
{"smiles": "COC(=O)C(c1ccccc1)C1CCCCN1", "note": "(centres undefined)", "activity change, negative = cytotoxicity": "-0.033% (inactive)"}
{"smiles": "CCOC(=O)C1(c2ccccc2)CCN(CCc2ccc(N)cc2)CC1", "activity change, negative = cytotoxicity": "0.139% [at 42.5 µM] (inactive)"}
{"smiles": "COP(=S)(OC)Oc1c(Cl)cc(C)cc1Cl", "activity change, negative = cytotoxicity": "-0.85% (inactive)"}
{"smiles": "CCOC(=O)/C=C(C)/C=C/C[C@@H](C)CCCC(C)C", "activity change, negative = cytotoxicity": "1.45% (inactive)"}
{"smiles": "O=[N+]([O-])c1cccc2cccnc12", "activity change, negative = cytotoxicity": "-3.02% (inactive)"}
{"smiles": "COC(C)(C)C", "activity change, negative = cytotoxicity": "4.42% (inactive)"}
{"smiles": "COc1cc(C[C@@H](C)N)c(OC)cc1C", "activity change, negative = cytotoxicity": "0.493% (inactive)"}
{"smiles": "CC(CC(C#N)(c1ccccc1)c1ccccc1)N(C)C", "note": "(centres undefined)", "activity change, negative = cytotoxicity": "-12% (inactive)"}
{"smiles": "O=[N+]([O-])c1ccc2c3c(cccc13)CC2", "activity change, negative = cytotoxicity": "-4.66% (inactive)"}
{"smiles": "NC(=O)c1cc([N+](=O)[O-])cc([N+](=O)[O-])c1", "activity change, negative = cytotoxicity": "-1.91% [at 42.5 µM] (inactive)"}
{"molecular_target": "Nuclear receptor subfamily 1 group I member 2 (Homo sapiens) (UniProt O75469)", "sequence (O75469 whole entry, looked up)": "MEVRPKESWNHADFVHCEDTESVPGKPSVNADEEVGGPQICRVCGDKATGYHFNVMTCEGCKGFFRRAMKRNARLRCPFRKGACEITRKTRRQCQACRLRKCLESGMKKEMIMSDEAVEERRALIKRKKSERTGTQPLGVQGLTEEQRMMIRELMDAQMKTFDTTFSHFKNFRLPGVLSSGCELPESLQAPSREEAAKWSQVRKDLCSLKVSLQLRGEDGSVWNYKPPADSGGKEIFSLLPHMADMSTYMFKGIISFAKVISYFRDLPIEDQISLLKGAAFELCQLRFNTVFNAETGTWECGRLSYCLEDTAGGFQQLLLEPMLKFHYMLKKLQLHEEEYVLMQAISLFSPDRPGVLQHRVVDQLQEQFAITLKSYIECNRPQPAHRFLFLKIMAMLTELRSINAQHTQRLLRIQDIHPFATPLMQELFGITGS", "experiment": "Human pregnane X receptor (PXR) small molecule agonists, qHTS assay (AID 1346982); also: nearly all actives have a fitted effect of over 35% in size; also: potency is read from the fitted curve at half-maximal effect", "settings": "PXR-Luc HepG2, CYP3A4 luciferase reporter, 24 h; series mostly up to 92.4 µM; activation: at the top concentration", "in_short": "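Luminescence (ONE-Glo, 30 min RT) after 24 hr compound exposure of PXR-Luc HepG2 cells; cells rested 5 hr post-plating in 5% charcoal-stripped FBS medium.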"}
{"smiles": "CCOP(=S)(Oc1cnc(C(C)(C)C)nc1)OC(C)C", "note": "(centres undefined)", "Potency": "24.3 µM (active)"}
{"smiles": "[As]#[In]", "activation": "9.51% (inactive)"}
{"smiles": "C[C@]12CC[C@H]3[C@@H](CCC4=CC(=O)CC[C@@]43C)[C@@H]1CC[C@@H]2C(=O)O", "activation": "-4.42% [at 42.5 µM] (inactive)"}
{"smiles": "CC1(C(=O)Nc2ccc(O)c(Cl)c2Cl)CCCCC1", "Potency": "19.3 µM (active)"}
{"smiles": "CN1CCC(O)(c2ccc(F)cc2)C(C(=O)c2ccc(F)cc2)C1", "note": "(centres undefined)", "Potency": "13.3 µM (active)"}
{"smiles": "ClCCOCOCCCl", "activation": "8% (inactive)"}
{"smiles": "Cc1ccccc1CO[C@@H]1C[C@@]2(C(C)C)CC[C@]1(C)O2", "activation": "8.97% (inactive)"}
{"smiles": "Cc1nnc2n1-c1sc(CCC(=O)N3CCOCC3)cc1C(c1ccccc1Cl)=NC2", "activation": "19.9% [at 42.5 µM] (inactive)"}
{"smiles": "CC1(C)CON(Cc2ccccc2Cl)C1=O", "Potency": "68.6 µM (active)"}
{"smiles": "CN(N=O)C(N)=O", "activation": "1.33% (inactive)"}
{"smiles": "O=C(NCO)NCO", "activation": "1.46% (inactive)"}
{"smiles": "CC(C)[N+](=O)[O-]", "activation": "15.4% (inactive)"}
{"smiles": "[O]=[Cd]", "activation": "5.22% (inactive)"}
{"smiles": "Nc1n[nH]c(N)n1", "activation": "-3.89% (inactive)"}
{"smiles": "Cc1ncsc1CCCl", "activation": "-6.92% [at 42.5 µM] (inactive)"}
{"smiles": "CCC(Cl)[N+](=O)[O-]", "note": "(centres undefined)", "activation": "21.5% (inactive)"}
{"smiles": "CC(C(O)c1ccccc1)N(C)C/C=C/c1ccccc1", "note": "(centres undefined)", "activation": "24.6% [at 42.5 µM] (inactive)"}
{"smiles": "O=C(O)c1cccc(Cl)c1", "activation": "2.47% (inactive)"}
{"smiles": "CCC1(c2ccccc2)C(=O)N=C(O)NC1=O", "note": "(centres undefined)", "Potency": "53 µM (active)"}
{"smiles": "CC(C(=O)c1ccccc1)N(C)C", "note": "(centres undefined)", "activation": "24.3% [at 42.5 µM] (inactive)"}
{"smiles": "O=C(CCCN1CCC(n2c(=O)[nH]c3ccccc32)CC1)c1ccc(F)cc1", "Potency": "13.3 µM (active)"}
{"smiles": "COC(=O)C(c1ccccc1)C1CCCCN1", "note": "(centres undefined)", "activation": "27.6% (inactive)"}
{"smiles": "CCOC(=O)C1(c2ccccc2)CCN(CCc2ccc(N)cc2)CC1", "Potency": "3.76 µM (active)"}
{"smiles": "COP(=S)(OC)Oc1c(Cl)cc(C)cc1Cl", "Potency": "24.3 µM (active)"}
{"smiles": "O=[N+]([O-])c1cccc2cccnc12", "Potency": "35.3 µM (active)"}
{"smiles": "COC(C)(C)C", "activation": "13.5% (inactive)"}
{"smiles": "COc1cc(C[C@@H](C)N)c(OC)cc1C", "activation": "-2.53% (inactive)"}
{"smiles": "CC(CC(C#N)(c1ccccc1)c1ccccc1)N(C)C", "note": "(centres undefined)", "activation": "0.371% (inactive)"}
{"smiles": "O=[N+]([O-])c1ccc2c3c(cccc13)CC2", "Potency": "54.5 µM (active)"}
{"smiles": "NC(=O)c1cc([N+](=O)[O-])cc([N+](=O)[O-])c1", "activation": "-7.26% [at 42.5 µM] (inactive)"}
{"molecular_target": "Nuclear receptor subfamily 1 group I member 2 (Rattus norvegicus) (UniProt Q9R1A7)", "sequence (Q9R1A7 whole entry, looked up)": "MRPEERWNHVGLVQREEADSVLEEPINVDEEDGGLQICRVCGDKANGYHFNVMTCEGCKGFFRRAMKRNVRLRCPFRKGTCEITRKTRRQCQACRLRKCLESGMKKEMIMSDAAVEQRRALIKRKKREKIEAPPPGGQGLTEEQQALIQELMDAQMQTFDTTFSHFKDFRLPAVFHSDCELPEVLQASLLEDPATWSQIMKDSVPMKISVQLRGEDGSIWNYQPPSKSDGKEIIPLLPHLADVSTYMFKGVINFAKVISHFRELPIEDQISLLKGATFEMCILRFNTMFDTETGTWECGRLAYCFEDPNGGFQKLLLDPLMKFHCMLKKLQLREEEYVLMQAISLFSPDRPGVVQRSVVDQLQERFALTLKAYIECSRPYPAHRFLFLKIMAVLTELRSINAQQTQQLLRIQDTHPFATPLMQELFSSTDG", "experiment": "Rat pregnane X receptor (rPXR) activation by small molecules, qHTS assay (AID 1346983); also: nearly all actives have a fitted effect of over 20% in size", "settings": "rPXR luciferase reporter cells, One-Glo luminescence, 24 h; max activation: active compounds read high", "in_short": "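Luminescent readout (One-Glo luciferase, 30 min room temperature) followed 24 hr compound treatment at 37 C of rPXR cells plated 2,000 per well and preincubated 5hr; qHTS format with compounds delivered in DMSO.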"}
{"smiles": "CN1CCC(O)(c2ccc(F)cc2)C(C(=O)c2ccc(F)cc2)C1", "note": "(centres undefined)", "max activation": "-0.751% (inactive)"}
{"smiles": "[O]=[Cd]", "max activation": "0.414% (inactive)"}
{"smiles": "Cc1ncsc1CCCl", "max activation": "-0.969% (inactive)"}
{"smiles": "O=C(CCCN1CCC(n2c(=O)[nH]c3ccccc32)CC1)c1ccc(F)cc1", "max activation": "-1.58% (inactive)"}
{"smiles": "COC(=O)C(c1ccccc1)C1CCCCN1", "note": "(centres undefined)", "max activation": "-3.29% (inactive)"}
{"smiles": "CCOC(=O)/C=C(C)/C=C/C[C@@H](C)CCCC(C)C", "max activation": "-2.62% (inactive)"}
{"smiles": "NC(=O)c1cc([N+](=O)[O-])cc([N+](=O)[O-])c1", "max activation": "-0.752% (inactive)"}
